This note sets out measurements from ChEMBL document CHEMBL1961873, “Compounds: GSK PKIS; Assays: Nanosyn kinase panel” (2012).

The target in assay [1] is Fibroblast growth factor receptor 4 (Homo sapiens) (UniProt P22455). Particulars: at 1 µM.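 Further: reported figure is the averaged percent inhibition of FGFR4, from the GSK PKIS kinase screening panel.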
Assay [2] concerns the target Tyrosine-protein kinase Fgr (Homo sapiens) (UniProt P09769). Particulars: at 0.1 µM.
Assay [3] has the same target. The conditions noted are these: at 1 µM.
The target in assay [4] is Vascular endothelial growth factor receptor 1 (Homo sapiens) (UniProt P17948). The conditions noted are these: at 0.1 µM.
The target is the same in assay [5]. The conditions noted are these: at 1 µM.
Assay [6] has as its target Receptor-type tyrosine-protein kinase FLT3 (Homo sapiens) (UniProt P36888). The conditions noted are these: at 0.1 µM.
Assay [7] shares this target. Particulars: at 1 µM.
The subject of assay [8] is T1, Receptor-type tyrosine-protein kinase FLT3 (Homo sapiens), P36888 [D835Y].
T1 sequence (whole entry): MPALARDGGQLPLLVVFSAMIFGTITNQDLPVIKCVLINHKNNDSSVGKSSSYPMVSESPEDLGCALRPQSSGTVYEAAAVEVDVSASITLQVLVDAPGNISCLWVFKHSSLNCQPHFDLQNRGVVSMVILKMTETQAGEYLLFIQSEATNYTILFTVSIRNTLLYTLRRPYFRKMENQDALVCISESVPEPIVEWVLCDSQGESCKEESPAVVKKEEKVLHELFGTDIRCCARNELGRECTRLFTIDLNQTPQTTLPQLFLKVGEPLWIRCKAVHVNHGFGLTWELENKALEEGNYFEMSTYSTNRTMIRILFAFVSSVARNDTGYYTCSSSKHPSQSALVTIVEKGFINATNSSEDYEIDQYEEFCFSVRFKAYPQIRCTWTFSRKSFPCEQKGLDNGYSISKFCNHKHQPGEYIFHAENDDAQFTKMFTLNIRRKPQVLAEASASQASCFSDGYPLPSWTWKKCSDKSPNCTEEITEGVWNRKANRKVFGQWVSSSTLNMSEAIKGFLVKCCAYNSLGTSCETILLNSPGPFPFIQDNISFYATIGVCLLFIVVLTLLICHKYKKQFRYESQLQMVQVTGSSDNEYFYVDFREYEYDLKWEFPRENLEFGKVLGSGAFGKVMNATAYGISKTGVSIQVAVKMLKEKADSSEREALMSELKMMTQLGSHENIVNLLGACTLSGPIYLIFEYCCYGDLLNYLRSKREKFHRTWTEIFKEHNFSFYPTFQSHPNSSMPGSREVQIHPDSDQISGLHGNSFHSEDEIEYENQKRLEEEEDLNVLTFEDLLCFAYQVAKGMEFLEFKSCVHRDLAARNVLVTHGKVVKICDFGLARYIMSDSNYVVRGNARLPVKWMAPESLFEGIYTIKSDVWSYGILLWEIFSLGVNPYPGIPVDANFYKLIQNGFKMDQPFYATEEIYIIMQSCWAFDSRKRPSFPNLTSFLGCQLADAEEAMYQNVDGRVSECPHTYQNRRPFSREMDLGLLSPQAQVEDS
The conditions noted are these: at 0.1 µM.

The target in assay [9] is Non-receptor tyrosine-protein kinase TYK2 (Homo sapiens) (UniProt P29597). The conditions noted are these: at 1 µM.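 Further: values are mean percent inhibition of TYK2 kinase.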
Non-receptor tyrosine-protein kinase TYK2 (Homo sapiens), sequence (P29597 whole entry): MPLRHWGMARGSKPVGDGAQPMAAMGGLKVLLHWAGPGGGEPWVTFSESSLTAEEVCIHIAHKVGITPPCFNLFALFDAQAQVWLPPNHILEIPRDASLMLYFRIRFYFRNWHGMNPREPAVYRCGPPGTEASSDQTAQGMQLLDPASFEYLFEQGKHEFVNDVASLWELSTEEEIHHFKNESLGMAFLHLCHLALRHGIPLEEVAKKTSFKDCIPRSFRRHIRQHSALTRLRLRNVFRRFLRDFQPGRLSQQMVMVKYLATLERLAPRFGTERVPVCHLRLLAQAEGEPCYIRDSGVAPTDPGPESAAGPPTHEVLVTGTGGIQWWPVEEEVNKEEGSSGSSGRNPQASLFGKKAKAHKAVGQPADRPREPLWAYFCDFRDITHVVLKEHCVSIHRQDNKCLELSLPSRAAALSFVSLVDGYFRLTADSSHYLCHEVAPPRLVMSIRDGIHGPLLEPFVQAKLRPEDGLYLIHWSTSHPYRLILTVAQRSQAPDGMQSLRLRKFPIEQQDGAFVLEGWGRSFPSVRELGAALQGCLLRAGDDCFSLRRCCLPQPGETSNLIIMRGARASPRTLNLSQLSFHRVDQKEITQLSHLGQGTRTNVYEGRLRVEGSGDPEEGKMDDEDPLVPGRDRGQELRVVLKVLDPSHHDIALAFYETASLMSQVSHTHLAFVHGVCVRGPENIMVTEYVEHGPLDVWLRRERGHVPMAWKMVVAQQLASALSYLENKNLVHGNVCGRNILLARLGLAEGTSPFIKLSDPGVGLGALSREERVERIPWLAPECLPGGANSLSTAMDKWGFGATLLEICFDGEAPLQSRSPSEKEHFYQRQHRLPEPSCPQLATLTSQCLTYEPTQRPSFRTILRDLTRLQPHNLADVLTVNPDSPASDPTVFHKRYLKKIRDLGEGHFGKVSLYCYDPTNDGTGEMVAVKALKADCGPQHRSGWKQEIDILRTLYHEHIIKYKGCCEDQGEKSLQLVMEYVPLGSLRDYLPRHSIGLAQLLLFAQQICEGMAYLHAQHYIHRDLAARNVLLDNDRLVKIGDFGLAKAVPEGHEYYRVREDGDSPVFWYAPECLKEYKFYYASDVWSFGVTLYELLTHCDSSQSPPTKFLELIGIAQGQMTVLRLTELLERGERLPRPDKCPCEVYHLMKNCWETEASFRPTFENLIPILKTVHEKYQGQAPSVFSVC
Assay [10] has as its target T2, Tyrosine-protein kinase receptor TYRO3 (Homo sapiens) (UniProt Q06418).
T2 sequence (whole entry): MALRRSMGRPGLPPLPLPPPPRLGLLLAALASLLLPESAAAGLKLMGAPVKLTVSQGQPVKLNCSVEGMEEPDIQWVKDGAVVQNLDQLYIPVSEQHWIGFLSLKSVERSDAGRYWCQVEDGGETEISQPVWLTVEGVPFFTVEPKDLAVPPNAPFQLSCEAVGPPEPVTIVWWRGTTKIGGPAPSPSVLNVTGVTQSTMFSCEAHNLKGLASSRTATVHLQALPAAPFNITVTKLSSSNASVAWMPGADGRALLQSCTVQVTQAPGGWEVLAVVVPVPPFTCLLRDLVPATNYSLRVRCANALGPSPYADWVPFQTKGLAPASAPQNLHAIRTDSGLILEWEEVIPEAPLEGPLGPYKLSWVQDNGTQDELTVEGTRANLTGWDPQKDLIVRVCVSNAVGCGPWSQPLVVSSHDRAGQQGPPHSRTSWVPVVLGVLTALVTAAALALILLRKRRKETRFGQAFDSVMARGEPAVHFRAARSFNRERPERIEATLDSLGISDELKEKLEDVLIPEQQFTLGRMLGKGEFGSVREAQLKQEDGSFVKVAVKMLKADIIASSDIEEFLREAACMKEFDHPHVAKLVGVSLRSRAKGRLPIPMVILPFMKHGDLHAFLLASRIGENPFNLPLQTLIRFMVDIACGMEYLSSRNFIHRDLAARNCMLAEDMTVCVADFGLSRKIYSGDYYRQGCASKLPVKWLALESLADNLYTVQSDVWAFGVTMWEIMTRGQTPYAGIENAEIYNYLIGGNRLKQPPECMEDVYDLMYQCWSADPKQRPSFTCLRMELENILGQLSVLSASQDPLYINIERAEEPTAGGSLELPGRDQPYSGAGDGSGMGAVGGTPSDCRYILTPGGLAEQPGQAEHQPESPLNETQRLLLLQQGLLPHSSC
The conditions noted are these: at 0.1 µM.

Assay [11] has as its target T2, Tyrosine-protein kinase receptor TYRO3 (Homo sapiens). The conditions noted are these: at 1 µM.
In assay [12] the target is Tyrosine-protein kinase Yes (Homo sapiens) (UniProt P07947). The conditions noted are these: at 0.1 µM.
Tyrosine-protein kinase Yes (Homo sapiens), sequence (P07947 2-543 limits assumed): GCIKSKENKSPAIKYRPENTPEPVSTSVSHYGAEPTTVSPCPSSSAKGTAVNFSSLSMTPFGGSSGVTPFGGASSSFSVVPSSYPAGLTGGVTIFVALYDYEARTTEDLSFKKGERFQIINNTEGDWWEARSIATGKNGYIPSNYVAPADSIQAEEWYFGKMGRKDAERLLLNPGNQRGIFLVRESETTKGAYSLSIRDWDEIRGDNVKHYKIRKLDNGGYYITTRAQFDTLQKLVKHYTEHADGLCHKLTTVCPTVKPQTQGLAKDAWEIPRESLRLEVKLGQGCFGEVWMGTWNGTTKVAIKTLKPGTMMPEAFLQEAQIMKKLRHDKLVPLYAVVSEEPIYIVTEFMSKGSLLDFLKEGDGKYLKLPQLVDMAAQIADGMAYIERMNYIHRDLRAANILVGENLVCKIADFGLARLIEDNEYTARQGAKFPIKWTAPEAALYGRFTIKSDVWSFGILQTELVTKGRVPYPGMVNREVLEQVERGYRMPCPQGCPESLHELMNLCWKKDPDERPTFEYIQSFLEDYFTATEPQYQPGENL
Assay [13] shares this target. The conditions noted are these: at 1 µM.
In assay [14] the target is T3, Tyrosine-protein kinase ZAP-70 (Homo sapiens) (UniProt P43403).
T3 sequence (whole entry): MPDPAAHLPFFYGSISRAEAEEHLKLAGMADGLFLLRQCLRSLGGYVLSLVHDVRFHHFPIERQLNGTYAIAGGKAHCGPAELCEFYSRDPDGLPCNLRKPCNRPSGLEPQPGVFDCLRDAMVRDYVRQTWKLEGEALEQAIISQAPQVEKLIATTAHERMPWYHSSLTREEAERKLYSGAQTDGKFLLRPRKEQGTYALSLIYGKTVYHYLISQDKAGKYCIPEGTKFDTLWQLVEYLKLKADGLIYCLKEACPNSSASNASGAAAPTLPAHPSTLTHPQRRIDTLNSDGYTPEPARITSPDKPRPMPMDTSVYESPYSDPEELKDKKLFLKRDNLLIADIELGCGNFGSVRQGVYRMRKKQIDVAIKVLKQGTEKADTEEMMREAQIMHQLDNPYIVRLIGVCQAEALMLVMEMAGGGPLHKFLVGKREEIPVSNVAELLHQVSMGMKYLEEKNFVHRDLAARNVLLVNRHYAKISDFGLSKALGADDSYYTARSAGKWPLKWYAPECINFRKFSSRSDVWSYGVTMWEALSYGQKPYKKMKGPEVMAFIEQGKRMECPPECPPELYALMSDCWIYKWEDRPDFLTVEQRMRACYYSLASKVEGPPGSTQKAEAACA
Particulars: at 0.1 µM.

In assay [15] the target is T3, Tyrosine-protein kinase ZAP-70 (Homo sapiens). Particulars: at 1 µM.
Assay [16] addresses Serine/threonine-protein kinase B-raf (Homo sapiens) (UniProt P15056). Particulars: at 0.1 µM.
Assay [17] shares this target. Particulars: at 1 µM.
Assay [18] deals with Serine/threonine-protein kinase B-raf (Homo sapiens), P15056 [V600E]. The conditions noted are these: at 0.1 µM.
Serine/threonine-protein kinase B-raf (Homo sapiens), P15056 [V600E], sequence (P15056 whole entry V600E): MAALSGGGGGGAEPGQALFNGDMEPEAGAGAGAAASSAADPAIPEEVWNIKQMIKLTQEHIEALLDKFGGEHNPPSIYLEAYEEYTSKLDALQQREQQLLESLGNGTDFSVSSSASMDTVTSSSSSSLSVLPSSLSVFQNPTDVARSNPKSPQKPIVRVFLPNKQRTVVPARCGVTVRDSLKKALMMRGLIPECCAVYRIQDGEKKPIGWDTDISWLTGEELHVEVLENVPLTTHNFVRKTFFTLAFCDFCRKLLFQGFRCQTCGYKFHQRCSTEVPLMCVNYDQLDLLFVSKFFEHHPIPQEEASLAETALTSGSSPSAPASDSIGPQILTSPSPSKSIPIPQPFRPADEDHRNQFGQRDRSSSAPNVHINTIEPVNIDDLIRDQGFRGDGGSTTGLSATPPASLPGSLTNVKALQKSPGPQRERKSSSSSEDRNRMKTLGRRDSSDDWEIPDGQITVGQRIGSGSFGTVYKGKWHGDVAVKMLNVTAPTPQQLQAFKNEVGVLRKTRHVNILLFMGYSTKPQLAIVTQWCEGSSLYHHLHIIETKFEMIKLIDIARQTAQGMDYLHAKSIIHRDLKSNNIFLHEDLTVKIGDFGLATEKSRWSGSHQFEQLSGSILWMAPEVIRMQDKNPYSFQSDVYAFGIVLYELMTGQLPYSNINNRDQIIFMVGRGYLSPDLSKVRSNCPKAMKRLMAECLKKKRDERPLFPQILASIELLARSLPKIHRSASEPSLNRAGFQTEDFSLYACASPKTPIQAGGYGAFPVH
Assay [19] has the same test system. The conditions noted are these: at 1 µM.
The target of assay [20] is RAF proto-oncogene serine/threonine-protein kinase (Homo sapiens) (UniProt P04049). The conditions noted are these: at 0.1 µM.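 Further: values are mean CRAF kinase inhibition from profiling of the GSK Published Kinase Inhibitor Set.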
RAF proto-oncogene serine/threonine-protein kinase (Homo sapiens), sequence (P04049 whole entry): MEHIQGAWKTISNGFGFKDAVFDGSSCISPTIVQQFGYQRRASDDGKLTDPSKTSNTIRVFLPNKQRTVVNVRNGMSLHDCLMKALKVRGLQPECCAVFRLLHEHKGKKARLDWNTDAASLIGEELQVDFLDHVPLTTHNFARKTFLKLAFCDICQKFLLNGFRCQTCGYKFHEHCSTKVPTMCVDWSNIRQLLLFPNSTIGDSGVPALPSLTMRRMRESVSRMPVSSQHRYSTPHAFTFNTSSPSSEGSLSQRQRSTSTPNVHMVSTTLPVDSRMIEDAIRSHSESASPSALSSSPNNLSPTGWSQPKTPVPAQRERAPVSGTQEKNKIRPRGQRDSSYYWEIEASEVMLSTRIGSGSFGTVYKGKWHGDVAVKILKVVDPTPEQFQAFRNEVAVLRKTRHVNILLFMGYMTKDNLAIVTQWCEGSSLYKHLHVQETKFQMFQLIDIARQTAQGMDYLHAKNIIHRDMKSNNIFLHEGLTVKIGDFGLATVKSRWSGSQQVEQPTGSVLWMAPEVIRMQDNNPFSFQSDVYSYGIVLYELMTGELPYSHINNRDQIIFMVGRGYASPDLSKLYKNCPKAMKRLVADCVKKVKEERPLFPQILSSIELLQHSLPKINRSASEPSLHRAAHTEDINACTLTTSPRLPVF

Serine/threonine-protein kinase B-raf (Homo sapiens), sequence (P15056 whole entry): as the sequence (P15056 whole entry V600E) above, with E600V counted along it
Tyrosine-protein kinase Fgr (Homo sapiens), sequence (P09769 2-529 limits assumed): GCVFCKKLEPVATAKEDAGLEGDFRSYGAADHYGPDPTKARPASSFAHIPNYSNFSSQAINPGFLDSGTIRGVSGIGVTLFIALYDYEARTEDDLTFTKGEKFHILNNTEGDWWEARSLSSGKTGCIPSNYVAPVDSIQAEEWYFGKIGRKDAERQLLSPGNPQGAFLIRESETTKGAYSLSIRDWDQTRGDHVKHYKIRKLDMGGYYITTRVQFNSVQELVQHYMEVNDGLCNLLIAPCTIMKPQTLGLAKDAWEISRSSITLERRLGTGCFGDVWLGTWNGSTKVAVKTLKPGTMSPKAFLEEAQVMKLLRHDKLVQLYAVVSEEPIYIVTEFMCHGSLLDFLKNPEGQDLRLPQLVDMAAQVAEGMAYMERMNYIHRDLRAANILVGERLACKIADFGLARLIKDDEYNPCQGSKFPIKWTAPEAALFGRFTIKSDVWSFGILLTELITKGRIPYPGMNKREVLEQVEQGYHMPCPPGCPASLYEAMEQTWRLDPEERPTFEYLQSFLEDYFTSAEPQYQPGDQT
Fibroblast growth factor receptor 4 (Homo sapiens), sequence (P22455 22-802 limits assumed): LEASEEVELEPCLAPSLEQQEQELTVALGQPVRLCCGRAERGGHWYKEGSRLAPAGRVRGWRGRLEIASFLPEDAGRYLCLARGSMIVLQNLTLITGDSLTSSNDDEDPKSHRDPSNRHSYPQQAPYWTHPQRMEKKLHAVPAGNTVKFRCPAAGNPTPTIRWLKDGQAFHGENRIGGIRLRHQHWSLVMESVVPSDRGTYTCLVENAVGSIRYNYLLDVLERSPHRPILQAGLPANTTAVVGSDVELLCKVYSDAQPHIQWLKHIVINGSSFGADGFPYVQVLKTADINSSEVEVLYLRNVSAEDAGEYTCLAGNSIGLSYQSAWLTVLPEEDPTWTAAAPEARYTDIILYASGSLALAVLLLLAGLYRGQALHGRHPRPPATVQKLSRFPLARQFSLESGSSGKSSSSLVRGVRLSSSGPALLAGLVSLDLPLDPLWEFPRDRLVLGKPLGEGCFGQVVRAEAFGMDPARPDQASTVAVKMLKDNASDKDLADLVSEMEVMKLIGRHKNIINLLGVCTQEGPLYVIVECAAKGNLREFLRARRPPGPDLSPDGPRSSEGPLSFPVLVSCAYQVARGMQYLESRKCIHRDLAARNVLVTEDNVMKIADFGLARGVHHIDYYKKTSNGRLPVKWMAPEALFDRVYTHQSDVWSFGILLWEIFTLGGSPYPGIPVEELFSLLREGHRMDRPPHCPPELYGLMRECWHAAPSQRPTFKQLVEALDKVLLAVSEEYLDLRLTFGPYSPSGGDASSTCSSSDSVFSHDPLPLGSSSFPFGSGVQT

As to `O=C(Nc1n[nH]c2nc(-c3ccc(O)cc3)c(Br)cc12)C1CC1`, the inhibition in assay [1] was found to be 3.05%; in [2], 7.15%; in [3] it was 21.3%; in assay [4], 2.34%; in assay [5], 17.7%; in [6] it was 5.54%. In addition, the inhibition in assay [7] came out at 25.7%; in assay [8], 4.14%; in assay [9], 17.6%; in assay [10], 10.4%; in assay [11] it was 41.4%; in [12] it was 5.61%. In addition, the inhibition came out at 27.4% in assay [13]; 5.14% in assay [14]; 4.28% in [15]; 9.27% in assay [16]; 12.6% in [17]; 10.1% in assay [18]. In addition, the figures for the inhibition in [19] and in assay [20] were 13% and -1.54%, respectively.

With `CCS(=O)(=O)c1ccc(OC)c(Nc2ncc(-c3ccccc3Cl)o2)c1`, the inhibition in assay [1] is 4.03%; in assay [2] it was 3.37%; in [3] it was 17%; in assay [4] it was 3.73%; in assay [5], 13.8%; in assay [6], 2.1%. Also, the inhibition in assay [7] is 21.1%; in [8] it was 7.14%; in assay [9] it was -1.06%; in assay [10] it was 5.33%; in assay [11], 42.6%; in [12], 8.95%. Besides, the inhibition in assay [13] is 39.3%; in assay [14], 2.78%; in [15], -0.17%; in assay [16], 0.55%; in assay [17], 0.2%; in [18] it was 0.25%. In addition, the values for the inhibition in assay [19] and in [20] were 0.86% and 0.78%, respectively.

As to `N#Cc1ccc(Oc2nccc(-c3c(-c4ccc(F)cc4)ncn3C3CCNCC3)n2)cc1`, the inhibition in assay [1] was -0.84%; in assay [2], 3.69%; in assay [3] it was 6.62%; in assay [4], -0.44%; in assay [5] it was -0.67%; in assay [6], -0.97%. The inhibition is 3.98% in assay [7]; -7.02% in assay [8]; -0.38% in assay [9]; 2.69% in assay [10]; 3.55% in assay [11]; 3.38% in [12]. In addition, the inhibition was 3.87% in assay [13]; -0.57% in assay [14]; 1.9% in assay [15]; 6.93% in assay [16]; 6.24% in [17]; 4.98% in assay [18]. The inhibition is 4.44% in assay [19] and -1.66% in assay [20].

In the case of `Fc1ccc(-c2nc3n(c2-c2ccncc2)CCS3)cc1`, the inhibition in assay [1] was -1.43%; in assay [2] it was 3.23%; in assay [3] it was 5.64%; in assay [4] it was 0.95%; in assay [5] it was 4.64%; in [6], 2.5%. In addition, the inhibition in assay [7] is 4.49%; in assay [8], 4.1%; in assay [9], -3.88%; in assay [10], 2.21%; in assay [11], 2.33%; in assay [12] it was 3.03%. In addition, the inhibition in [13] was 7.29%; in assay [14], -2.56%; in assay [15], -1.24%; in assay [16] it was 5.8%; in assay [17] it was 7.17%; in assay [18], 5.81%. For the same molecule, the inhibition in assay [19] was found to be 5.73%; in assay [20] it was 1.81%.

Take `COc1cc2ncn(-c3cc(OCCc4ccccc4)c(C(N)=O)s3)c2cc1OC`: the inhibition in [1] is 2%; in [2], -0.62%; in assay [3], 7.7%; in [4], 1.49%; in assay [5], 4.71%; in [6] it was 0.81%. The inhibition in [7] was 7.46%; in [8], 0.74%; in assay [9], -2.99%; in assay [10], 0.78%; in [11], 0.83%; in assay [12], 1.03%. The inhibition stood at 4.7% in assay [13]; 0.43% in assay [14]; 0.59% in assay [15]; 3.24% in assay [16]; 3.36% in [17]; 3.25% in assay [18]. In addition, the figures for the inhibition in assay [19] and in [20] were 3.42% and 0.38%, respectively.

Regarding `Fc1ccc(-c2ncn(CCCN3CCOCC3)c2-c2ccncc2)cc1`, the inhibition is 0.42% in assay [1]; -2.23% in assay [2]; 3.21% in assay [3]; -2.17% in assay [4]; 0.42% in assay [5]; 0.43% in assay [6]. Also, the inhibition in assay [7] is 1.49%; in assay [8], -3.55%; in assay [9] it was -0.81%; in assay [10], -0.71%; in assay [11], -1.64%; in assay [12], -0.25%. The inhibition in [13] was -0.03%; in [14], 3.48%; in [15] it was 3.14%; in assay [16] it was 0.29%; in [17] it was 1.33%; in assay [18] it was 0.73%. Also, the inhibition in [19] is 0.78%; in [20], -0.34%.

Broadly, the inhibition is the relative decrease from the control value, in per cent.
